Consider 17 molecules from PubChem BioAssay (NCATS).

For experiment [1], the target named is Ubiquitin carboxyl-terminal hydrolase 1 (Homo sapiens) (UniProt O94782). Nature of the experiment: Inhibitors of USP1/UAF1: Pilot qHTS (AID 504865).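 Also: rhodamine fluorescence freed from ubiquitin-rhodamine substrate followed over time; top concentration of the series differs between compounds; nearly all actives have a fitted effect of over 35% in size.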 In short, it runs like this:
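Enzyme-free wells gave the negative control, while test wells held 1nM USP1/UAF1 preincubated with compound for 15 min at room temperature. Ub-Rho at 150nM final started the reaction, and fluorescence at 480/540 nm was recorded kinetically.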

In experiment [2] the target is Mitogen-activated protein kinase 10 (Mus musculus) (UniProt Q61831). Kind of experiment: JNK3 AlphaScreen Assay (AID 530; active = well fitted curve in either direction with a large enough effect, not every such curve was filed as active;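 also: kinase came from lysate of stimulated human HepG2 cells; signal reports phosphorylation of biotinylated GST-cJun 1-79 at Ser73 with 10 µM ATP; series mostly up to about 57 µM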). In short, it runs like this:
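Phosphorylation of biotinylated GST-cJun(1-79) at Ser73 is measured by AlphaScreen proximity luminescence. Enzyme is JNK3 in HepG2 lysates activated with interleukin-1beta and tumor necrosis factor alpha; ATP is 10 uM final.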

Experiment [3] is described as follows: ZIKV-mCherry secondary qHTS for Zika virus inhibitors (AID 1347158). Also: top concentration of the series differs between compounds. In short, it runs like this: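 Percent infection is the share of Hoechst-identified Vero nuclei with mCherry signal above 450 RFU (3 SD over negative controls). Cells were infected with recombinant ZIKV-mCherry at MOI 1 after compound addition and imaged 48–72 h later.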
For experiment [4], the target named is Cytochrome P450 3A4 (Homo sapiens) (UniProt P08684). Kind of experiment: qHTS Assay for Inhibitors and Substrates of Cytochrome P450 3A4 (AID 884). Also: nearly all actives have a fitted effect of over 50% in size. Also: potency is read from the fitted curve at half-maximal effect. In short, it runs like this:
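Luminescent readout of luciferin produced by CYP3A4 (20 nM) dealkylation of Luciferin-PPXE, 25 uM (its KM). NADPH-driven reaction ran 60 min at RT after 10 min compound preincubation; data scaled to 57 uM ketoconazole as 100% inhibition.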

For experiment [5] the target is unchanged. Nature of the experiment: qHTS Assay for Activators of Cytochrome P450 3A4 (AID 885). Also: nearly all actives have a fitted effect of over 65% in size. In short, it runs like this:
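Human CYP3A4 dealkylates Luciferin-PPXE to luciferin, which luciferase detection converts to light. Substrate was at its KM (25uM), buffer 200mM KPO4, reaction 60 min at RT.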

The target in experiment [6] is 3',5'-cyclic-AMP phosphodiesterase 4B (Homo sapiens) (UniProt Q07343). Nature of the experiment: qHTS Assay for Inhibitors of PDE-IV (AID 607; active = well fitted activation curve with a large enough effect in the main read-out, with a control signal flat, not every such curve was filed as active). In short, it runs like this: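 HEK293 ACTOne cells with CNG channel (1000/well), endogenous PDE4; membrane potential dye, compounds up to 22.9 uM final. Fluorescence Ex 535/Em 590; RO 20-1724 (100 uM final) as reference.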

Experiment [7] in a line: HEK293 18hr Apoptosis Induction qHTS against the NCATS CANVASS Library (AID 1347357). In short, it runs like this: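 Natural products applied to HEK293 for 18 hr; Caspase-Glo 3/7 readout.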
The nature of experiment [8]: HEK293 12hr Apoptosis Induction qHTS against the NCATS CANVASS Library (AID 1347361). In short, it runs like this:
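Luminescent caspase-3/7 signal, proportional to enzyme activity, was recorded from HEK293 cultures in DMEM + 10% FBS treated for 12 hours with titrated natural products (11 points). Doxorubicin (0.1nM - 4uM) served as control.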

Experiment [9] in a line: SDT Cancer Cell Toxicity qHTS against the NCATS CANVASS Library (AID 1347365). Also: nearly all actives have a fitted effect of over 60% in size. In short, it runs like this: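 Cytotoxicity taken from CellTiterGlo ATP luminescence after 72 hr at 37C, 5% CO2. Canine glioma line SDT, 500 cells/well, treated at 11 concentrations; bortezomib dose series as control.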
The nature of experiment [10]: G06 Cancer Cell Toxicity qHTS against the NCATS CANVASS Library (AID 1347368). Also: nearly all actives have a fitted effect of over 60% in size. In short, it runs like this:
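Viability measured by CellTiterGlo ATP luminescence after 72 hr at 37C, 5% CO2. Canine G06 glioma cells plated at 500/well. Compounds tested as 11-point qHTS titrations.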

Experiment [11] can be described thus: qHTS for H2AX Agonists against the NCATS CANVASS Library (AID 1347378).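 Also: phospho-H2AX S139 level in CHO-K1 lysates by TR-FRET emission ratio.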 In short, it runs like this: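 Signal is the 665/620 nm emission ratio from europium cryptate and d2 antibody pair, rising with S139-phosphorylated H2AX. CHO-K1 cells saw test agents for 3 hr at 37C; detection ran 24 hr at room temperature.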
A short description of experiment [12]: qHTS for activators of Nrf2/ARE signaling pathway screened against the NCATS CANVASS Library (AID 1347391). Also: nearly all actives have a fitted effect of over 60% in size. In short, it runs like this: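 Eleven-point qHTS, 16 h treatment of HepG2 cells carrying an ARE-driven beta-lactamase reporter; CCF4 ratio read (405 nm excitation, 460 and 530 nm emission), with CellTiter-Glo ATP luminescence for viability.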
Experiment [13] is described as follows: KB-3-1 Cancer Cell Toxicity qHTS against the NCATS CANVASS Library (AID 1347366). Also: series mostly up to about 46 µM; nearly all actives have a fitted effect of over 75% in size. In short, it runs like this:
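Cytotoxicity toward KB-3-1 cells (500/well, DMEM + 10% FBS) was scored by CellTiter-Glo luminescence following 72 hr exposure at 37C, with bortezomib titrated as control.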

A short description of experiment [14]: qHTS for Antimalaria activity screened against the NCATS CANVASS Library (AID 1347380). Also: potency is read from the fitted curve at half-maximal effect; nearly all actives have a fitted effect of over 40% in size. In short, it runs like this:
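SYBR Green fluorescence at 485/535 nm was read 18 hr after lysis. This followed a 72 hr incubation at 37C in 5% O2, 5% CO2 of Dd2-infected erythrocytes (0.3% parasitemia, 2.5% final hematocrit) with compounds titrated over 11 concentrations.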

Experiment [15] can be described thus: qHTS for inhibitors of ER calcium dysfunction: SERCaMP assay screened against the NCATS CANVASS Library (AID 1347393).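 Also: series mostly up to about 77 µM; lower secreted reporter signal means inhibitor of ER calcium depletion; nearly all actives have a fitted effect of over 40% in size.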 In short, it runs like this: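 qHTS in SH-SY5Y reporter cells: 16 h compound pretreatment, 4 h thapsigargin, then secreted Gaussia luciferase measured by luminescence.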
Experiment [16] in a line: Redox Reaction Profiling qHTS: Assay Interference Panel against the NCATS CANVASS Library (AID 1347401). In short, it runs like this:
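Quantitative HTS over an 11-point series was run in HEPES pH 7.3 with 50 mM NaCl, 200 uM DTT and 5 uM resazurin. Initial and 15-min resorufin fluorescence readings were taken.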

Experiment [17] is described as follows: qHTS for Hypoxia signaling pathway (HIF-1) antagonists against the NCATS CANVASS Library (AID 1347374).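 Also: HRE-bla ME-180 cells stimulated with cobalt chloride to stabilize HIF-1alpha; series mostly up to about 38 µM; nearly all actives have a fitted effect of over 60% in size.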 In short, it runs like this:
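Antagonism scored as loss of CoCl2-driven (60 uM stock added) HRE beta-lactamase signal, read by CCF4 FRET at 460/530 nm. Compounds were tested in an 11-point series on ME-180 reporter cells for 17 hrs at 37C, with parallel CellTiter-Glo cytotoxicity.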

Experiment [18] in a line: Inflammasome Signaling qHTS Counterscreen: IL-1-beta AlphaLISA counterscreen against the NCATS CANVASS Library (AID 1347381).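 Also: cell-free check with purified IL-1β in medium and no THP-1 cells; series mostly up to about 57 µM.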 In short, it runs like this: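 Purified IL-1-beta (4 pg/well) + compound, 11-pt conc. series; acceptor beads 6 ug/mL + biotin-Ab 0.6 nM final, 1 h RT; SA-donor 24 ug/ml final, 30 min dark RT; read ex 680/em 615.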

Results filed as inconclusive are left out. Activity calls are given as the source filed them. Unless noted, calls follow the shape of the dose curve; as a rule, active = well fitted curve in the direction sought with a large enough effect; inconclusive = small, poorly fitted or top-dose-only effect, or another doubt; inactive = no such curve, though single readings can be large; an effect the other way counts as inactive or inconclusive.

Chain of Cytochrome P450 3A4 (Homo sapiens) (P08684 whole entry, looked up): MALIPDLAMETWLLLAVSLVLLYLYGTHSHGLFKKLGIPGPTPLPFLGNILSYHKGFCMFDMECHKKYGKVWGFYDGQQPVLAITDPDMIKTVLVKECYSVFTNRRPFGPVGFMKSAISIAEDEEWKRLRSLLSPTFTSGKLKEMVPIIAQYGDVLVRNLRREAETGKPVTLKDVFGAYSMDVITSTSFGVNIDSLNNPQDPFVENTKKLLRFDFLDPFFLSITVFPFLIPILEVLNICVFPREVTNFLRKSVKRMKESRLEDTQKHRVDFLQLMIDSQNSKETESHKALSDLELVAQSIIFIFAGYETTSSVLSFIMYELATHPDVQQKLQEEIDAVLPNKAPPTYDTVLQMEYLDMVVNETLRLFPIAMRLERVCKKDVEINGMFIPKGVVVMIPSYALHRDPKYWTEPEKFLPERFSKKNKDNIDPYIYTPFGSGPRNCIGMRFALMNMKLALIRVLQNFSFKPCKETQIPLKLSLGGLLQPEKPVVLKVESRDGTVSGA
Chain of Ubiquitin carboxyl-terminal hydrolase 1 (Homo sapiens) (O94782 whole entry, looked up): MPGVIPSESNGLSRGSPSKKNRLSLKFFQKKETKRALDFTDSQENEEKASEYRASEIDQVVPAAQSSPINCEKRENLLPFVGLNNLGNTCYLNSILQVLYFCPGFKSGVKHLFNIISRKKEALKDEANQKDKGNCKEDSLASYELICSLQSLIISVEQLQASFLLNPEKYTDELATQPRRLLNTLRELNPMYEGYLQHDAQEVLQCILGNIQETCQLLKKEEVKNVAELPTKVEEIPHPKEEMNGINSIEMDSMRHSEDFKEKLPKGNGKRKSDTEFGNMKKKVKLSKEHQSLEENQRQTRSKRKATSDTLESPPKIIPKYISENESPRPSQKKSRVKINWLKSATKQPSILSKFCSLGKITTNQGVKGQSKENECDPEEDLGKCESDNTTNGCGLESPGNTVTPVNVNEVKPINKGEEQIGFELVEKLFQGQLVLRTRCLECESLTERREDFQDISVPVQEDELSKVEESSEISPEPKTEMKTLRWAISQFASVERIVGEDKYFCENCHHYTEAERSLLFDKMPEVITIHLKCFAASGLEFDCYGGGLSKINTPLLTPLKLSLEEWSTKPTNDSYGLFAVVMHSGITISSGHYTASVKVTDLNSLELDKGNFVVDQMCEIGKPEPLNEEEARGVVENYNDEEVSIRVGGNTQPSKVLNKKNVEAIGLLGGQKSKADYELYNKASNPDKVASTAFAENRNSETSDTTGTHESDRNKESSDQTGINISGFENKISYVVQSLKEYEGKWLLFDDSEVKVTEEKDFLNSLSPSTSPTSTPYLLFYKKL
Chain of 3',5'-cyclic-AMP phosphodiesterase 4B (Homo sapiens) (Q07343 whole entry, looked up): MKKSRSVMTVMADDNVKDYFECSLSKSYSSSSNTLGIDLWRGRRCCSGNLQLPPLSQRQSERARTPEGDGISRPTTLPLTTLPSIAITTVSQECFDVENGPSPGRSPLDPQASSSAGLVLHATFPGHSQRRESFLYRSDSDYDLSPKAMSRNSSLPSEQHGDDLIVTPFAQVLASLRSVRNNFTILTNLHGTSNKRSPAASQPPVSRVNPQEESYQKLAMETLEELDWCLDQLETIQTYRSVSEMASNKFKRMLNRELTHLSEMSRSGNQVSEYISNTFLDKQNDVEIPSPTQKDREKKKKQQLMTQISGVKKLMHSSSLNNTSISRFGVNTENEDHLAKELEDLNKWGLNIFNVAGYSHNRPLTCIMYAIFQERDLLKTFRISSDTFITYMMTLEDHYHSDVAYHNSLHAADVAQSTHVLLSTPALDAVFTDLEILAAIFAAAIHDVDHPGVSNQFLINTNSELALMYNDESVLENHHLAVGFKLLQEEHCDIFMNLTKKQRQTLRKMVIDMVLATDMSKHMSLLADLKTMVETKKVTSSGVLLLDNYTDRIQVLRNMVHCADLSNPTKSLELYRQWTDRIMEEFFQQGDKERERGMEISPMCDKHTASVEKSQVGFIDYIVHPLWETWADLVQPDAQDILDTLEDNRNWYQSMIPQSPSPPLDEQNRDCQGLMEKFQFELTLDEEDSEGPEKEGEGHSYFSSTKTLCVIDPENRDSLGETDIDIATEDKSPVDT

As for `Cc1cccc(CCN2CCC(C(=O)c3ccc(NS(C)(=O)=O)cc3)CC2)n1`, in experiment [1], the Potency result is “inactive”.

On to `COc1ccc2cccc(N3CCN(CCNC(=O)c4ccc(F)cc4)CC3)c2c1`, for which the Potency result in experiment [2] is “inactive”.

With `CC(C)NC[C@@H](O)COc1ccccc1-n1cccc1`, the Potency result in experiment [1] is “inactive”.

On to `COC(=O)c1ccc([C@H]2Nc3ccc(S(=O)(=O)Nc4cccc(C)c4)cc3[C@H]3C=CC[C@H]32)cc1`, for which, in [3], the Potency result was “inactive”.

Consider `O=C1CC2(CCCC2)CC(=O)N1CCCCNC[C@H]1COc2ccccc2O1`, for which the Potency in [4] was 0.631 µM (active). The Potency result in experiment [5] and in experiment [1] was “inactive” throughout.

Turning to `O=C1c2ccccc2C(Cc2ccnc(F)c2)(Cc2ccnc(F)c2)c2ccccc21`, in experiment [4], the Potency was 15.8 µM (active). Also, the Potency result in experiment [5] was “inactive”.

`CC(C)c1ccc(NC(=O)c2ccc3c(O)c(S(=O)(=O)c4ccccc4)c(=O)[nH]c3c2)cc1`: in [3], the Potency entry is “inactive”.

As to `O=C(O)c1c(Br)c(Br)c(Br)c(Br)c1C1c2ccc(O)cc2Oc2cc(O)ccc21`, the Potency entry in experiment [6] was “inactive”.

Take `O=C(Nc1cc(C(=O)Nc2ccc(S(=O)(=O)O)cc2S(=O)(=O)O)cc(C(=O)Nc2ccc(S(=O)(=O)O)cc2S(=O)(=O)O)c1)Nc1cc(C(=O)Nc2ccc(S(=O)(=O)O)cc2S(=O)(=O)O)cc(C(=O)Nc2ccc(S(=O)(=O)O)cc2S(=O)(=O)O)c1`: the Potency entry in [6] was “inactive”.

For the molecule `O=C(O)c1nc2cc(Cl)c(Cl)cc2[nH]c1=O`, the Potency entry in experiment [4] is “inactive”.

For the molecule `O=c1c(O)cc(C2Oc3cc(O)cc(O)c3CC2O)cc2c(C3Oc4cc(O)cc(O)c4CC3O)cc(O)c(O)c12` (configuration not stated), the Potency in experiment [4] was 15.8 µM (active).

Consider `COc1cc(/C=C2/C(=O)N(c3ccc(O)cc3C(=O)O)[C@H](c3ccc(O)c(OC)c3)C2C(=O)Nc2ccc(O)cc2C(=O)O)ccc1O` (some centres not stated), for which the Potency result in experiment [7], in experiment [8], in experiment [9], in [10], in [11] and in experiment [12] was “inactive” each time.

`O=C(OCc1cc(=O)n2nc(C3CC3)sc2n1)c1ccc(NC(=O)c2ccccc2F)cc1`: in experiment [3], the Potency entry was “inactive”.

Consider `CCC1=C2CCCN3C(=O)O[C@H]([C@H]1OC(C)=O)[C@H]23`, for which the Potency entry in experiment [7], in experiment [8], in experiment [9], in [13], in [10] and in experiment [11] was “inactive” in each case. In addition, the Potency result in experiment [12], in experiment [15] and in [16] was “inactive” throughout. In addition, the Potency in experiment [14] is 0.0059 µM (active).

Turning to `Cc1ccc(-c2nnc(Nc3ccc(S(N)(=O)=O)cc3)c3ccccc23)cc1S(=O)(=O)N1CCOCC1`, in [3], the Potency result was “inactive”.

For the molecule `O=C(NCc1ccccc1Cl)c1ccc2c(O)c(S(=O)(=O)c3ccccc3)c(=O)[nH]c2c1`, the Potency entry in experiment [3] is “inactive”.

For `CC1=CC[C@@]2(C[C@@H]1O)[C@@H](C(=O)O)CC[C@H]2C(C)C`, the Potency result in experiment [7], in experiment [8], in experiment [9], in [10], in [17] and in experiment [11] was “inactive” each time. The Potency result in experiment [12] and in experiment [16] was “inactive” throughout. Further, the molecule was called inactive in experiment [18].
